Experimental data: PubChem BioAssay (Tox21)
A number with no mark means an inactive call. Inconclusive results are not listed. Entries that show only a call come without a potency. Calls of active or inactive are those of the source. Unless noted, the call rests on the fitted dose curve.

Key:
[1] = Nuclear factor erythroid 2-related factor 2/antioxidant responsive element (Nrf2/ARE) small molecule agonists: qHTS cell viability counter screen in human keratinocytes (AID 1919968; active means well fitted curve in the direction sought with a large enough effect in the repeat runs; an effect the other way counts as inactive or inconclusive; further: nearly all actives have a fitted effect of over 55% in size)
Outline: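 Cells of the KeratinoSens line were plated at 1,500 per well and left for 5 h before compound transfer from DMSO stocks. After a 23 h incubation (37 C, 5% CO2), CellTiter-Fluor was added. Signal was taken as fluorescence intensity 1 h later.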

[2] = Nuclear factor erythroid 2-related factor 2/antioxidant responsive element (Nrf2/ARE) small molecule agonists: luciferase reporter gene qHTS assay in human keratinocytes (AID 1919969); further: nearly all actives have a fitted effect of over 35% in size; further: potency means the concentration at half of the fitted maximal effect
[3] = biological target: KiSS-1 receptor (Homo sapiens) (UniProt Q969F8); experiment: Human kisspeptin (KISS1R) small molecule agonists, calcium flux assay in KISS1R-HEK293 cells (AID 1920064; active means well fitted curve in the direction sought with a large enough effect in the repeat runs; an effect the other way counts as inactive or inconclusive)
Outline: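 Cell line: HEK293, stable human KISS1R. Dye loading 1 h at 37 C after 18 h culture. Read: kinetic fluorescence, 480/540 nm, 3 min at 1 s intervals.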

[4] = G protein-coupled receptor (GPCR) small molecule agonists, calcium flux assay: HEK293 wild type cell line counter screen (AID 1920065)
Outline: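 Tox21 10K compounds, 15 concentrations each in triplicate, pin-transferred in DMSO onto dye-loaded cells; kinetic read at 480/540 nm for 3 min, 1 s intervals.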

[5] = p53 small molecule agonists, cell-based qHTS assay with human liver microsomes (AID 1963577);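 further: p53 response element beta-lactamase reporter cells with liver microsomes plus NADPH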
Outline: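 p53RE-bla cells; 5 h settle, 37 C/5% CO2; cpd + HLM 0.5 mg/mL + NADPH 0.5 mg/mL (final); 16 h 37 C; LiveBLAzer 2 h RT dark; fluorescence readout.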

[6] = p53 small molecule agonists, cell-based qHTS assay with rat liver microsomes (AID 1963578)
Outline: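 Rat liver microsome activation: microsomes 0.5 mg/mL, NADPH 0.5 mg/mL final; p53RE-bla cells, 16 h 37 C; LiveBLAzer readout, 2 h RT dark.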

[7] = p53 small molecule agonists, cell-based qHTS assay with rat liver microsomes: qHTS cell viability counter screen (AID 1963580); further: nearly all actives have a fitted effect of over 45% in size
Outline: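 Rat liver microsome (0.5 mg/mL final) and NADPH (0.5 mg/mL final) co-incubation with compounds for 16 h at 37 C on HCT-116 p53RE-bla cells; cytotoxicity taken from intracellular ATP luminescence.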

[8] = p53 small molecule agonists, cell-based qHTS assay: qHTS cell viability counter screen (AID 1963581); further: nearly all actives have a fitted effect of over 45% in size; further: potency means the concentration at half of the fitted maximal effect
Outline: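 ATP content measured by luminescence in HCT-116 p53RE-bla cells treated 16 h at 37 C, same wells as the reporter screen.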

[9] = p53 small molecule agonists, cell-based qHTS assay (AID 1963582; active means well fitted activation curve with a large enough effect in the signal ratio in the repeat runs, not every such curve was filed as active; the % refers to the signal ratio)
Outline: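 16 h compound exposure (37 C) of p53 response element–bla cells, preceded by 5 h recovery at 37 C/5% CO2; read-out via LiveBLAzer B/G FRET substrate, 2 h RT, fluorescence intensity.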

[10] = biological target: 5-hydroxytryptamine receptor 2A (Homo sapiens) (UniProt P28223); experiment: 5-hydroxytryptamine receptor 2A (HTR2A) small molecule antagonists, cell-based qHTS assay (AID 1963586); further: nearly all actives have a fitted effect of over 45% in size
Outline: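 CHO cells stably expressing human HTR2A were plated for 18 h at 37 C, then loaded with calcium dye for 1 h. Compounds were preincubated 5 min at room temperature before DOI (4 nM solution) was added. Kinetic fluorescence was read for 3 min.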

[11] = biological target: 5-hydroxytryptamine receptor 2A (Homo sapiens) (UniProt P28223); experiment: 5-hydroxytryptamine receptor 2A (HTR2A) small molecule agonists, cell-based qHTS assay (AID 1963587); further: nearly all actives have a fitted effect of over 30% in size
Outline: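 Kinetic calcium-flux fluorescence (2 min, 1 sec intervals) after compound addition in agonist mode. HTR2A-CHO cells were cultured 18 h, then dye-loaded 1 h at 37 C.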

[12] = biological target: Muscarinic acetylcholine receptor M1 (Homo sapiens) (UniProt P11229); experiment: Cholinergic receptor muscarinic 1 (CHRM1) small molecule antagonists, cell-based qHTS assay (AID 1963588); further: nearly all actives have a fitted effect of over 40% in size
Outline: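 Compounds were tested at 15 concentrations in three independent runs. Dye-loaded CHRM1-CHO cells were exposed 5 min at room temperature before stimulation by acetylcholine added at 50nM. Intracellular calcium was read kinetically on FDSS for 3 min.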

[13] = biological target: Muscarinic acetylcholine receptor M1 (Homo sapiens) (UniProt P11229); experiment: Cholinergic receptor muscarinic 1 (CHRM1) small molecule agonists, cell-based qHTS assay (AID 1963589); further: nearly all actives have a fitted effect of over 35% in size
Outline: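 Homogeneous fluorescence calcium flux, agonist mode. Human M1-expressing CHO cells; compound dosed at 15 concentrations, three independent runs; signal sampled every 1 sec.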

[14] = cAMP Responsive Elements (CRE) small molecule antagonists, cell-based qHTS assay (AID 1963591; active means well fitted inhibition curve with a large enough effect in the signal ratio in the repeat runs, not every such curve was filed as active; the % refers to the signal ratio)
Outline: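 First, CRE-bla HEK293T cells settled 18 h at 37 C. Next, compound and 0.25 uM final NKH477 were applied for 3 h. Last, LiveBLAzer B/G substrate was loaded for 2 h at room temperature.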

[15] = biological target: Beta-2 adrenergic receptor (Homo sapiens) (UniProt P07550); experiment: Adrenergic beta2 receptor (ADRB2) small molecule antagonists, cell-based qHTS assay (AID 1963592); further: series mostly up to about 92 µM; nearly all actives have a fitted effect of over 50% in size
Outline: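 Assay format: CHO-ADRB2 cells, 18-20hr seeding at 37C/5% CO2, then compound plus 1nM isoproterenol agonist mix for 0.5hr RT. Homogeneous time-resolved fluorescence cAMP detection after 1hr, expressed as 665/615 nm ratio.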

[16] = biological target: D(2) dopamine receptor (Homo sapiens) (UniProt P14416); experiment: Dopamine D2 receptor (DRD2) small molecule agonists, cell-based qHTS assay (AID 1963594); further: nearly all actives have a fitted effect of over 35% in size
Outline: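 cAMP accumulation in DRD2-HEK293 cells measured by HTRF after 1 h detection; compounds added 10 min before NKH477 (200nM […]) forskolin-analogue stimulation, 30 min at room temperature, with Ro20-1724 present at 0.1 mM final.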

[17] = biological target: D(2) dopamine receptor (Homo sapiens) (UniProt P14416); experiment: Dopamine D2 receptor (DRD2) small molecule antagonists, cell-based qHTS assay (AID 1963595; active means well fitted inhibition curve with a large enough effect in the signal ratio in the repeat runs, with a control signal flat; the % refers to the signal ratio)
Outline: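 Antagonist mode in DRD2-HEK293 cells: after compound addition with 0.1 mM Ro20-1724, cells received quinpirole (12 nM) and NKH477 (200 nM) for 30 min at room temperature; HTRF cAMP read after 1 h detection.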

[18] = p53 small molecule agonists, cell-based qHTS assay with human liver microsomes: qHTS cell viability counter screen (AID 1963579); further: nearly all actives have a fitted effect of over 45% in size
Outline: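 Luminescent CellTiter-Glo read-out, 30 min at room temperature, gauged cytotoxicity in p53RE-bla cells exposed 16 h at 37 C to DMSO-dissolved compounds with metabolic activation by human liver microsomes and NADPH, each 0.5 mg/mL final.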

[19] = cAMP Responsive Elements (CRE) small molecule agonists, cell-based qHTS assay (AID 1963590)
Outline: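 HEK 293T cells stably bearing CRE-bla were plated at 2,000 cells per well and rested 18 h. Compounds, positive controls or DMSO were added for 3 h at 37 C. LiveBLAzer B/G substrate was then loaded for 2 h at room temperature.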

[20] = biological target: Beta-2 adrenergic receptor (Homo sapiens) (UniProt P07550); experiment: Adrenergic beta2 receptor (ADRB2) small molecule agonists, cell-based qHTS assay (AID 1963593);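 further: CHO cells stably overexpressing human ADRB2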
Outline: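 CHO cells stably over-expressing ADRB2 were plated overnight at 37C, then dosed with compounds plus a stimulation mix containing 100uM IBMX and 25uM Ro-20-1724 for 0.5hr at room temperature. cAMP was measured by HTRF competition, 1hr.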

Sequence of 5-hydroxytryptamine receptor 2A (Homo sapiens) (P28223 whole entry, looked up): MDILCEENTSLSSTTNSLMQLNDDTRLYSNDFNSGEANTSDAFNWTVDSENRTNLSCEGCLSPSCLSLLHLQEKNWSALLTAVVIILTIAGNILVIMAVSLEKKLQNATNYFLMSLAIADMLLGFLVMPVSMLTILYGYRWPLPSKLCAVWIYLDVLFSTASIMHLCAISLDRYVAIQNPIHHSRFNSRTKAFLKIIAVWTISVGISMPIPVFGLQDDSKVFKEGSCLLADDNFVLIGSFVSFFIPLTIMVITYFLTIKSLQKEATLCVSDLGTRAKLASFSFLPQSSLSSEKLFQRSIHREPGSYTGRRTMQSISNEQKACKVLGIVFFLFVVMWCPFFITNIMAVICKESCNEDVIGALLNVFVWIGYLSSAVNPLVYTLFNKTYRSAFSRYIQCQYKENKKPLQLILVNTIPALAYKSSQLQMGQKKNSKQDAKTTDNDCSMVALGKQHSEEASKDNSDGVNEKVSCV
Sequence of D(2) dopamine receptor (Homo sapiens) (P14416 whole entry, looked up): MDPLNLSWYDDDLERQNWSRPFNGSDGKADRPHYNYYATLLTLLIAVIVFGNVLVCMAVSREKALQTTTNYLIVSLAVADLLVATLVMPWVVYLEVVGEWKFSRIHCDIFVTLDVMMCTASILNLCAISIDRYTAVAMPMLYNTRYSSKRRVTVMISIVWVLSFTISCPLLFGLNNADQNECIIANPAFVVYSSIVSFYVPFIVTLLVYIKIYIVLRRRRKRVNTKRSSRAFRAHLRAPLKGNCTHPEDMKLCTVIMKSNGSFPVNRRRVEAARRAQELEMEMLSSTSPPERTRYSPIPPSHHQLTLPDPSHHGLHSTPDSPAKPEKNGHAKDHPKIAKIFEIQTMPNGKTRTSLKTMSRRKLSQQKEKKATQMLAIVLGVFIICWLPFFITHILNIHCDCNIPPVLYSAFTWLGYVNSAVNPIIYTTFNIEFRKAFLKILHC
Sequence of KiSS-1 receptor (Homo sapiens) (Q969F8 whole entry, looked up): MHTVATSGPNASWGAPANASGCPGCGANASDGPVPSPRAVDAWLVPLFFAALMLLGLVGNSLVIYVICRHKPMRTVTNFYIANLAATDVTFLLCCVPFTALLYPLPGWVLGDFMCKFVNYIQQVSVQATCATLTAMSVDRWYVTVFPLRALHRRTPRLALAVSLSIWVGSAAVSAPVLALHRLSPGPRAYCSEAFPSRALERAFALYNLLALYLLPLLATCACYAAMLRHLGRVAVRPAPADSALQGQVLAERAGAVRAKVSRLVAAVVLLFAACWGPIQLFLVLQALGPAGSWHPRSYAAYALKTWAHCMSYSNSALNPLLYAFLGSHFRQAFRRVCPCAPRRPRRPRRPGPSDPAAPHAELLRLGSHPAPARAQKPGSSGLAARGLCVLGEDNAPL
Sequence of Beta-2 adrenergic receptor (Homo sapiens) (P07550 whole entry, looked up): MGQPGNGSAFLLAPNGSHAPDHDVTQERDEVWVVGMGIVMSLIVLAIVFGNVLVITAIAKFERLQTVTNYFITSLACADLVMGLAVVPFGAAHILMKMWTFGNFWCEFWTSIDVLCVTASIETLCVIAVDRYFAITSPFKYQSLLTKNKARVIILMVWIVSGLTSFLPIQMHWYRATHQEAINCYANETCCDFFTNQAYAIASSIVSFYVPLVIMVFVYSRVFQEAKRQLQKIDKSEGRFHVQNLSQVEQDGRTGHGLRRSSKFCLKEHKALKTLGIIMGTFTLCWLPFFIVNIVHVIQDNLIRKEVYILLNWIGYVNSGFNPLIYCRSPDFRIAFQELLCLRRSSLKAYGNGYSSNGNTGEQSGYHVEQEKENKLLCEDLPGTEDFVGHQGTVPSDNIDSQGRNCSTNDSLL
Sequence of Muscarinic acetylcholine receptor M1 (Homo sapiens) (P11229 whole entry, looked up): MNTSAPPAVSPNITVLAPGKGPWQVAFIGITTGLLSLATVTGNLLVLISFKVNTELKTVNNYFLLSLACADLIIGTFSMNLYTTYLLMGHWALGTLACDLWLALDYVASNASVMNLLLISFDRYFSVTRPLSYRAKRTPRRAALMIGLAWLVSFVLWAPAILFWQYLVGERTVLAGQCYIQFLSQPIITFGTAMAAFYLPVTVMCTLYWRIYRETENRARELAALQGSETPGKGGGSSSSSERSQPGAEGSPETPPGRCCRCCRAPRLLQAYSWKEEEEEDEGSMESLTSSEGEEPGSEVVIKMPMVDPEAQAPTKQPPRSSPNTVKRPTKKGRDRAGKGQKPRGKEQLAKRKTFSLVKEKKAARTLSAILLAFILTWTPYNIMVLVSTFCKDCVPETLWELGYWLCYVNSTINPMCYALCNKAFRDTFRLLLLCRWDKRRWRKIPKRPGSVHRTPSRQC

| SMILES | Potency [1] | Potency [2] | outcome [3] | outcome [4] | Potency [5] | Potency [6] | Potency [7] | Potency [8] | Potency [9] | Potency [10] | Potency [11] | Potency [12] | Potency [13] | Potency [14] | Potency [15] | Potency [16] | Potency [17] | Potency [18] | Potency [19] | Potency [20] |
| --- | --- | --- | --- | --- | --- | --- | --- | --- | --- | --- | --- | --- | --- | --- | --- | --- | --- | --- | --- | --- |
| CCN(Cc1c(F)cccc1Cl)c1c([N+](=O)[O-])cc(C(F)(F)F)cc1[N+](=O)[O-] | inactive | 15.4 µM (active) | inactive | inactive | inactive | inactive | inactive | 25.7 µM (active) | inactive | inactive | inactive | inactive | inactive | inactive | inactive | inactive | inactive | – | – | – |
| CC(C)C1OCCN1CCOC(=O)NCCCCCCNC(=O)OCCN1CCOC1C(C)C (centres undefined) | inactive | inactive | inactive | inactive | inactive | inactive | inactive | inactive | – | inactive | inactive | inactive | inactive | inactive | inactive | inactive | inactive | inactive | inactive | – |
| Nc1cccc2c(=O)[nH][nH]c(=O)c12 | inactive | inactive | inactive | inactive | inactive | inactive | inactive | inactive | inactive | – | – | inactive | inactive | – | inactive | inactive | inactive | inactive | – | – |
| O=P(O)(O)Oc1ccccc1 | inactive | inactive | inactive | inactive | inactive | inactive | – | inactive | inactive | inactive | inactive | inactive | inactive | inactive | inactive | inactive | – | inactive | inactive | – |
| NS(=O)(=O)c1cc(C(=O)NN2C[C@H]3[C@H]4CCC(C4)[C@H]3C2)ccc1Cl | inactive | inactive | inactive | inactive | inactive | inactive | inactive | inactive | – | – | inactive | inactive | inactive | – | inactive | inactive | – | inactive | – | inactive |
| CCOC(=O)COc1cc(-n2ncc(C(F)(F)F)c(C)c2=O)c(F)cc1Cl | inactive | inactive | inactive | inactive | inactive | inactive | inactive | inactive | inactive | – | inactive | inactive | inactive | – | inactive | inactive | inactive | inactive | – | inactive |
| CCOCCn1c(C2CCN(CCc3ccc(C(C)(C)C(=O)O)cc3)CC2)nc2ccccc21 | inactive | inactive | inactive | inactive | inactive | inactive | inactive | inactive | inactive | inactive | – | – | inactive | inactive | – | inactive | inactive | – | inactive | – |
